The list is not random: actives were taken first. Their share in the collection is about 21%.
DT40 TDP1 no CPT = qHTS for Inhibitors of human tyrosyl-DNA phosphodiesterase 1 (TDP1): qHTS in cells in absence of CPT | DT40 Tdp1-/- hTDP1 cells, no CPT, ATP luminescence, 48 h | Potency, µM (highest dose often 46.2 µM), inactives show at the highest dose activity change, negative = growth inhibition, usual class: inhibitors | 420,000 tested, 15% active | AID 686978, 2013; further: potency means the concentration at half of the fitted maximal effect; on the % scale 0 is the no-effect control and ±100 the full control effect; nearly all actives have a fitted effect of over 55% in size
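Camptothecin absent (DMSO only). Human TDP1-complemented DT40 knockout cells, 400 cells/well, 37 °C for minimum 48 hr; ATP measured via CellTiter-Glo, 30 min dark incubation, luminescence.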
ClpP mod = qHTS Assay for Activators of ClpP. ATP-dependent Clp protease proteolytic subunit (Bacillus subtilis (strain 168)), P80244. purified B. subtilis ClpP, FRET peptide cleavage, 20 min. Potency, µM (series often up to 57.5 µM), inactives show top-dose activity change, negative = active. 340,000 tested, 1.9% active; active means well fitted falling curve with a large enough effect; inconclusive means small, poorly fitted or top-dose-only effect; inactive means no such curve, though single readings can be large or run the other way; further: potency means the concentration at half of the fitted maximal effect; the source files actives as falling curves though it sought activators and does not explain the sign; nearly all actives have a fitted effect of over 65% in size
Target sequence (P80244 whole entry, looked up): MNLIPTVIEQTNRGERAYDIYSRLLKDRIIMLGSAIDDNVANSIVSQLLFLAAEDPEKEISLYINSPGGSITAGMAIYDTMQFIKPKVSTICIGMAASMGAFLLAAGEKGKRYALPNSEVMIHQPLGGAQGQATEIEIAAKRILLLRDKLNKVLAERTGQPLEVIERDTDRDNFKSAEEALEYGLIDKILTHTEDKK
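Buffer: 100 mM Tris/HCl pH8, 100 mM KCl, 0.05% low protease BSA, 2.5% glycerol, 0.01% Tween-20. ClpP 10 microg/mL final; 20 min RT; delta FRET normalized to ADEP and DMSO controls.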
DRD3 agonist = qHTS of D3 Dopamine Receptor Agonist: qHTS | D3R DiscoveRx beta-arrestin cells, luminescence, 90 min | D(3) dopamine receptor (Homo sapiens), P35462 | AID 652048, 2013 | 410,000 tested, 0.58% active | max activation, %; in the data active means max activation above about 30%; further: 0% is about no effect
Target sequence (P35462 whole entry, looked up): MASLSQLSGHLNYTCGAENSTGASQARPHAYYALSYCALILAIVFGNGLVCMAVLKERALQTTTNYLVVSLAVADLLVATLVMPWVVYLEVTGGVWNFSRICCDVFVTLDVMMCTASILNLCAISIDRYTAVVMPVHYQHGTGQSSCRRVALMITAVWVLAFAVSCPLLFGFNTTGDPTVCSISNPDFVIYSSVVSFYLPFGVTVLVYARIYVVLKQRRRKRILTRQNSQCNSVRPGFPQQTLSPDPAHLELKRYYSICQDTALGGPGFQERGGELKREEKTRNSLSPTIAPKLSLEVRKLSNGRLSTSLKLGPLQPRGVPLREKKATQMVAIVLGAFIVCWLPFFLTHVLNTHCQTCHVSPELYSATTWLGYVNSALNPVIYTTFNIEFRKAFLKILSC
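Agonist mode: compounds and dopamine controls were applied to plated cells for 90 min at 37 degrees C after an overnight attachment at 1500 cells/well. Luminescent read-out followed 30 - 60 minutes at room temperature with DiscoveRx detection reagent.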
DRD3 antagonist = qHTS of D3 Dopamine Receptor Antagonist: qHTS; 360,000 tested, 2.5% active; D3R cells, DiscoveRx beta-arrestin luminescence, antagonist mode; stronger effect = lower value; D(3) dopamine receptor (Homo sapiens), P35462; AID 652054, 2013; max response, negative = inhibition, %; in the data active means max response below about -50%; inconclusive means no clear call, values can overlap the other calls; further: on the % scale 0 is the no-effect control and ±100 the full control effect
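Cells plated overnight at 1500 cells/well, then exposed to library compounds with dopamine controls for 90 minutes at 37 degrees C. DiscoveRx reagent added for 30–60 minutes at room temperature; luminescence read, quantitative HTS format.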
TDP1 cell CPT = qHTS for Inhibitors of human tyrosyl-DNA phosphodiesterase 1 (TDP1): qHTS in cells in presence of CPT. 420,000 tested, 12% active. chicken DT40 Tdp1-/-;hTDP1 cells + 20 nM CPT, ATP luminescence, 48 h. Potency, µM (titrated, usually from 46.2 µM), without a hit: top-dose activity change, negative = growth inhibition, actives largely listed as inhibitors; further: potency means the concentration at half of the fitted maximal effect; on the % scale 0 is the no-effect control and ±100 the full control effect; nearly all actives have a fitted effect of over 55% in size
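Chicken DT40 Tdp1-/- cells stably complemented with human TDP1 were seeded at 400 cells/well in medium containing 20 nM camptothecin, exposed to pin-transferred compounds, and grown at 37 °C for at least 48 hr. Viability was read as ATP luminescence.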
IL-1B inflam inh = qHTS for Inhibitors of Inflammasome Signaling: IL-1-beta AlphaLISA Primary Screen. THP-1 LPS/ATP IL-1B secretion, AlphaLISA, 16 h; stronger effect = lower value. activity change, % at 57.5 µM. 360,000 tested, 4.7% active. AID 743279, 2014; in the data active means activity change below about -50%; inconclusive means mostly about -30% to -49%; further: on the % scale 0 is the no-effect control and ±100 the full control effect
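THP-1 cells pretreated 1 hr with compounds (up to 57.5 uM final), then stimulated with LPS (250 ng/mL final) plus ATP (1.25 mM final); secreted IL-1B measured by AlphaLISA after 16 hr, decreased signal indicating inhibition.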
The depositor's hits bear a star; ? = inconclusive; . = not tested or not shown. Unless noted, the call rests on the fitted dose curve; in most records, active means well fitted inhibition curve with a large enough effect; inconclusive means small, poorly fitted or top-dose-only effect; inactive means flat fitted curve, though single readings scatter.

SMILES	DT40 TDP1 no CPT	ClpP mod	DRD3 agonist	DRD3 antagonist	TDP1 cell CPT	IL-1B inflam inh
CCOc1cc(CNCCO)cc(Br)c1OCc1ccccc1	16.4µM*	.	9.5	-8.6	18.4µM*	-80.0*
COCc1nnc(NC(=O)c2ccc(S(=O)(=O)N(C)Cc3ccccc3)cc2)o1	?	.	2.3	-23.4	?	75.3
CNC(=O)CN(c1cc(OCCOC)c(Cl)cc1Cl)S(=O)(=O)c1ccc(OC)cc1	0.2%	.	-3.6	-6.8	24.3%	-4.0
CN1CCC(N(C)C(=O)c2cc(-c3ccccc3Cl)nc3ccccc23)CC1	?	-3.6%	-11.3	-59.5*	?	0.0
CC(C)Nc1nc(Nc2ccc(Cl)cc2F)c2sccc2n1	20.6µM*	-6.2%	5.1	24.7	20.6µM*	-1.4
CCCCCCn1c(CN2CCN(Cc3ccccc3)CC2)nc2c1c(=O)n(C)c(=O)n2C	?	-0.2%	-0.8	-51.9*	?	-11.8
O=c1cnc2ccccc2n1Cc1ccc(Br)cc1	?	.	11.4	-9.3	5.2%	3.8
FC(F)(F)c1ccc(N/N=C/c2cccnc2)nc1	?	.	-5.5	5.6	-23.1%	-96.7*
CC(C)C[C@H]1CNC(=S)N1C[C@H]1CCCN1C[C@H](Cc1ccc(O)cc1)N1C[C@H](Cc2ccc(O)cc2)N(CC2CCCCCC2)C1=S	6.51µM*	-1.1%	-3.0	-10.6	4.61µM*	?
Cc1ccc(CN(C)C(=O)COC(=O)CSc2ccc([N+](=O)[O-])cc2)cc1	16.4µM*	1.6%	-7.0	2.9	?	4.1
O=C(Cn1cnc([N+](=O)[O-])c1)Nc1cc(Oc2ccc(Cl)cc2Cl)cc([N+](=O)[O-])c1	16.4µM*	-0.8%	-5.8	0.0	16.4µM*	-58.0*
Cc1ccc(-c2nc3ccc(Cl)cc3n2OC(C)C(=O)O)cc1 (stereo not drawn)	13.0%	3.6%	-1.8	-0.8	-9.9%	0.0
CC(O)(c1cccc(F)c1)c1nc(-c2cncnc2)cs1 (stereo not drawn)	-23.6%	-0.6%	-5.6	?	?	68.2
C[C@H]1CN([C@@H](C)CO)C(=O)CCCn2cc(nn2)CO[C@@H]1CN(C)S(=O)(=O)c1ccc(C#N)cc1	-29.7%	-1.1%	-8.2	-27.1	10.9%	10.9
Cc1cc(C)n(-c2nc(NCCCN(C)C)c3c4c(sc3n2)CCCC4)n1	?	.	-8.5	-9.3	?	-28.4
COc1ccc(C(=O)N2c3ccccc3C(C)(c3ccc(Cl)cc3)CC2(C)C)cc1 (stereo not drawn)	16.4µM*	-5.4%	1.3	.	?	.
COC(=O)c1ccc(CSc2nc3c(cnn3-c3ccc(C)c(C)c3)c(=O)[nH]2)o1	25.9µM*	-1.5%	-3.9	58.3	?	68.8
CCN(CC)CCNC(=O)c1ccc(N2CCCCC2)c(NS(=O)(=O)c2ccc(C)cc2)c1	20.6µM*	-16.6%	-13.1	-81.6*	25.9µM*	-28.3
Cc1nn(C)c2c1c(C(F)(F)F)cc(=O)n2CC(=O)NCc1ccccc1Cl	?	71.5%	8.4	.	?	.
COc1cc(C(c2sc3nc(C)nn3c2O)N2CCC3(CC2)OCCO3)cc(OC)c1OC (stereo not drawn)	16.4µM*	-1.4%	1.6	-50.7*	16.4µM*	5.7
O=C(NCCc1nnc2n1CCN(Cc1ccc(F)cc1)CC2)c1ccco1	-1.5%	.	.	.	0.2%	.
Cc1ccc(Nc2nnc(SCC(=O)NC(Cc3c[nH]c4ccccc34)C(=O)O)s2)cc1 (stereo not drawn)	-1.3%	1.3%	0.6	0.2	-0.4%	24.5
COc1ccc(N(Cc2cccs2)C(=O)COc2cccc(Cl)c2)cc1	?	0.3%	-5.5	.	?	.
COc1ccccc1/C=C/C(=O)OC(C)CN1CCCCC1 (stereo not drawn)	-20.0%	-1.1%	-13.6	-59.7*	-1.0%	-4.4
COC(=O)[C@]1(Cc2ccccc2)N[C@H](CN(C)C(C)=O)[C@@H]2C(=O)N(Cc3ccccc3)C(=O)[C@@H]21	4.1%	2.8%	-33.2	-53.0*	-6.5%	16.3
SMILES	DT40 TDP1 no CPT	ClpP mod	DRD3 agonist	DRD3 antagonist	TDP1 cell CPT	IL-1B inflam inh
COc1ccc(NC(=O)CN2CCC(C(=O)c3ccc(F)cc3)CC2)c(OC)c1	20.6µM*	.	-16.6	-73.3*	?	45.4
CCCCNc1c2c3c(cccc3n(C)c1=O)C(=O)c1ccccc1-2	18.4µM*	0.7%	-5.3	11.8	?	9.5
Cc1cccc2cc(CN(Cc3cccs3)S(=O)(=O)c3ccc4c(c3)OCCO4)c(=O)[nH]c12	23.1µM*	?	-4.6	4.2	?	-8.0
CC(Sc1nc2ccccc2c(=O)n1CC1CCCO1)C(=O)N(C)c1ccccc1 (stereo not drawn)	5.8µM*	-1.0%	-10.9	-26.7	20.6µM*	-3.4
Cc1nc(C)c(C(=O)N/N=C/c2c[nH]c3ccccc23)s1	?	2.0%	-11.9	-25.5	?	22.0
NS(=O)(=O)c1cccc(NC(=O)COC(=O)c2ccccc2SCC(=O)N2CCCC2)c1	-21.7%	-7.0%	2.2	9.5	-2.9%	32.1
COc1ccc(CN(C2CCCC2)S(=O)(=O)c2ccc(-n3cnnn3)c(OC)c2)cc1OC	?	-2.3%	16.9	15.1	?	-51.8*
CCCN1CCC(NC(=O)C2CCCCC2C(=O)O)CC1 (stereo not drawn)	6.4%	0.5%	-4.2	0.1	1.0%	3.4
Cc1cccc(OCCCn2c(CCNC(=O)C(C)C)nc3ccccc32)c1	16.4µM*	-0.3%	3.4	0.0	?	-5.6
COc1ccccc1CNCC(=O)Nc1cc(S(=O)(=O)N2CCOCC2)ccc1Cl	16.4µM*	1.7%	13.1	-8.3	?	3.7
O=C(NCC(c1ccco1)N1CCc2ccccc21)c1ccc([N+](=O)[O-])cc1 (stereo not drawn)	-22.2%	2.9%	-15.4	-19.5	-13.1%	-4.1
O=C(NCC(=O)N1CCC(Cc2ccccc2)CC1)c1ccccc1F	20.6µM*	-2.7%	-2.6	-0.6	?	?
CC(=O)c1sc(NC(=O)C2CCN(C(=O)c3ccc(F)cc3)CC2)nc1-c1ccccc1	?	-5.6%	16.4	20.5	?	0.0
